# In PubChem BioAssay:
# The source made the active and inactive calls.
# How the values were obtained:
# [1] = binders of probe aFSTL3 on microarray, primary screen, stem cell growth factor project, biochemical, small-molecule microarray, fluorescence 635/667 (AID 1064); settings: higher = more signal;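 further: measures binding of the biotinylated anti-FSTL3 antibody to printed compounds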
# [2] = binders from COS7 lysate, DM2A8 probe, primary screen, torsin A project, cell lysate, small-molecule microarray, fluorescence 635/667 (AID 1065); settings: higher = more signal, COS7 lysate expressing mutant human TOR1A
# [3] = binders of probe aFGF2 on microarray, primary screen, stem cell growth factor project, biochemical, small-molecule microarray, fluorescence 635/667 (AID 1067); settings: higher = more signal;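 further: measures binding of biotinylated aFGF2 protein to printed compounds on slides; z-score merges feature fluorescence and signal-to-noise across triplicate slides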
# [4] = binders of probe aFGF10 on microarray, primary screen, stem cell growth factor project, biochemical, small-molecule microarray, fluorescence 635/667 (AID 1071); settings: higher = more signal;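 further: score merges 667 nm spot intensity and signal to noise from triplicate slides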
# [5] = target: Neurogenic locus notch homolog protein 2 (Homo sapiens) (UniProt Q04721); assay: Notch2 binders on small-molecule microarrays, primary screen, biochemical, small-molecule microarray, 635 nm fluorescence, stem cell growth factors (AID 1073); settings: Notch2 binding, higher = more signal
# Chain of Neurogenic locus notch homolog protein 2 (Homo sapiens) (Q04721 whole entry, looked up, canonical isoform): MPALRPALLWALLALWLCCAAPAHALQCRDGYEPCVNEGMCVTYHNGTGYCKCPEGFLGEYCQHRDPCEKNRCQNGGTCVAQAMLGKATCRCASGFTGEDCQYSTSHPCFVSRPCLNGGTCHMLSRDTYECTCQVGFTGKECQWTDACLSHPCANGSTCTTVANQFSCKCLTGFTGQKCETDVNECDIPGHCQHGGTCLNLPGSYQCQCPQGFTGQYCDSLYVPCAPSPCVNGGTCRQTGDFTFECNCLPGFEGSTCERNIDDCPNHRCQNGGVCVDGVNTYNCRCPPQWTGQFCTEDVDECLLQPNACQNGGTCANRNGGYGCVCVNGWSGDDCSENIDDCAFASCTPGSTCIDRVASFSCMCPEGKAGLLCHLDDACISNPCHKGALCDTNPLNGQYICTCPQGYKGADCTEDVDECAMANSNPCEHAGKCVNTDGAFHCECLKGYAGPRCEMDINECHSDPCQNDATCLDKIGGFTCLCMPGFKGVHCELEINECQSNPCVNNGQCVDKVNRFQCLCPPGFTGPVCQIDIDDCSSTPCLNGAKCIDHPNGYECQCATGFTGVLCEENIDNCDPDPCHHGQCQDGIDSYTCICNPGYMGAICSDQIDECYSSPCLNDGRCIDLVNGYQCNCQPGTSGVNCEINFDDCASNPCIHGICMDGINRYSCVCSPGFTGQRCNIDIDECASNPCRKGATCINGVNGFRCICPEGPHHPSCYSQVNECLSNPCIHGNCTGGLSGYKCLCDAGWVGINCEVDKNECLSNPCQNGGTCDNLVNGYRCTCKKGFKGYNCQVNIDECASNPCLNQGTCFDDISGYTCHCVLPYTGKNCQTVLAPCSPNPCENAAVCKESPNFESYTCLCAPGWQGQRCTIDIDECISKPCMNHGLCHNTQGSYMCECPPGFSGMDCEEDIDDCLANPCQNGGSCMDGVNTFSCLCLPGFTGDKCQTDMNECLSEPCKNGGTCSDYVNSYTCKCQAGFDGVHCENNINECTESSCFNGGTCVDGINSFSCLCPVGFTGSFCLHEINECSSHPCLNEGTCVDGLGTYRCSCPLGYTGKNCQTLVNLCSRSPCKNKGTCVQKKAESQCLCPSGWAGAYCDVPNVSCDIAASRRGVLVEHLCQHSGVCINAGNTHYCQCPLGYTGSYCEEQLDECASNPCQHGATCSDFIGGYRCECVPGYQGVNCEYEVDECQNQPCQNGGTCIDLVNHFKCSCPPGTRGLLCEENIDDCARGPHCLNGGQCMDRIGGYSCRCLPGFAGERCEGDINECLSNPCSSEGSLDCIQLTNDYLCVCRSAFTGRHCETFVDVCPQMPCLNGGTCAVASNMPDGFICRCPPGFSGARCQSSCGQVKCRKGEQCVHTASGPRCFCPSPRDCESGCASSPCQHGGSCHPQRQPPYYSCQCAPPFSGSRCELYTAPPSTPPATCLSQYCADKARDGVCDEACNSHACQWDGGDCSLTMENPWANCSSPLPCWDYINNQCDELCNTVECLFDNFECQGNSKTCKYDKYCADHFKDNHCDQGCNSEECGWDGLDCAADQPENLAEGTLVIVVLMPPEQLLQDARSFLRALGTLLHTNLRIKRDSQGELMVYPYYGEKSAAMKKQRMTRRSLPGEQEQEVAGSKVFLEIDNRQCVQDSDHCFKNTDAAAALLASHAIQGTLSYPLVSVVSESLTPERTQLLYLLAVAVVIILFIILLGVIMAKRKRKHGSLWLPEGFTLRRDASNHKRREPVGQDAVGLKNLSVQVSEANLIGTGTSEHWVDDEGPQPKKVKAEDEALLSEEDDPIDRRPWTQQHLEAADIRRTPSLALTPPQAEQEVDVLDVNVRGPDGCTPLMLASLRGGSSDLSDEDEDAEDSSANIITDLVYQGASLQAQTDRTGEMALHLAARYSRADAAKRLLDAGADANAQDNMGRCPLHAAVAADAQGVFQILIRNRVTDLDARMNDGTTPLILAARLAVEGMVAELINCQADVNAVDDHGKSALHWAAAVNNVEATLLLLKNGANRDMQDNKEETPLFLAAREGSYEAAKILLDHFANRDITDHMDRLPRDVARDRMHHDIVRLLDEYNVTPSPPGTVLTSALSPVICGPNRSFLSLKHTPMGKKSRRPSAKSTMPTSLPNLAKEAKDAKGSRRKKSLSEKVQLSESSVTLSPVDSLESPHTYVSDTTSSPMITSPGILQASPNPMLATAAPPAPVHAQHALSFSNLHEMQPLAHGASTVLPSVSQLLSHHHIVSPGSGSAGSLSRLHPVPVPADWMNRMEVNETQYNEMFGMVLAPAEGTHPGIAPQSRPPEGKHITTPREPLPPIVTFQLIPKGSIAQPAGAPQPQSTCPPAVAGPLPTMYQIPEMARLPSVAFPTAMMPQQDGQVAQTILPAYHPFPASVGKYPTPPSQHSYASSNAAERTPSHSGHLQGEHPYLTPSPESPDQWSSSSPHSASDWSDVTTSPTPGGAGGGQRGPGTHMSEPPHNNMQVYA
# [6] = target: Pro-neuregulin-1, membrane-bound isoform (Homo sapiens) (UniProt Q02297); assay: NRG1 binders on small-molecule microarrays, primary screen, psychiatric disease protein project, biochemical, small-molecule microarray, fluorescence 635/667 (AID 1075); settings: NRG1 binding, 635 nm fluorescence, higher = more signal;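 further: score combines 667 nm spot fluorescence with signal to noise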
# Chain of Pro-neuregulin-1, membrane-bound isoform (Homo sapiens) (Q02297 whole entry, looked up, the tested form may be a part, canonical isoform): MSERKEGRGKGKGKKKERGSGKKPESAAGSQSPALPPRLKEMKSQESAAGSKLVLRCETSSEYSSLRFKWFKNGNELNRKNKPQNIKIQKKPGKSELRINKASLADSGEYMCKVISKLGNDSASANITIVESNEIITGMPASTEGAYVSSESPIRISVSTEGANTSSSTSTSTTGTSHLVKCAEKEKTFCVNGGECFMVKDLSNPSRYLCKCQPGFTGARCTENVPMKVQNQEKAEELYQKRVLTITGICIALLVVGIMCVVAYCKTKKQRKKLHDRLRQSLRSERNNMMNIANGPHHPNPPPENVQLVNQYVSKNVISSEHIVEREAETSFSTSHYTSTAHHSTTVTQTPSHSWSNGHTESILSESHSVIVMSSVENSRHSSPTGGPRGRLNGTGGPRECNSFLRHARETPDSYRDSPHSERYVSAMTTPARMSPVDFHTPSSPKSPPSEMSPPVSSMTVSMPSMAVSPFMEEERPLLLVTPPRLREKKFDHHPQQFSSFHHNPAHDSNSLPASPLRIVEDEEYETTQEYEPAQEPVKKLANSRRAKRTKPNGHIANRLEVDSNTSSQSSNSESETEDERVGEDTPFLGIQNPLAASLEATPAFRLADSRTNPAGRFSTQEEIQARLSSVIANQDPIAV
# [7] = tested on: Neuregulin-1 EGF-like domain; assay: binders of neuregulin-1 EGF-like domain, primary screen, biochemical, small-molecule microarray, 635 nm fluorescence (AID 1081); settings: small-molecule microarray binding, higher = more signal;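 further: binding of the protein to compounds printed on small-molecule microarray slides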
# [8] = FRG1 promoter luciferase signal modulators, primary screen, FRG1 inhibition for FSHD, cell-based, C2C12 myotubes, firefly/Renilla luciferase, luminescence (AID 1084); settings: higher = more signal, called active from +8 up or from −8 down
# [9] = binders of probe aFST on microarray, primary screen, stem cell growth factor project, biochemical, small-molecule microarray, fluorescence 635/667 (AID 1086); settings: higher = more signal;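 further: score merges 667 nm fluorescence with signal-to-noise of each printed compound spot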
# [10] = binders of probe aHhip on microarray, primary screen, stem cell growth factor project, biochemical, small-molecule microarray, fluorescence 635/667 (AID 1087); settings: higher = more signal;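 further: score merges spot fluorescence at 667nm with spot signal to noise ratio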
# [11] = tested on: PRMT1 (protein arginine N-methyltransferase 1); assay: PRMT1 binders on small-molecule microarrays, primary screen, biochemical, small-molecule microarray, 635 nm fluorescence (AID 1088); settings: small-molecule microarray binding, higher = more signal;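 further: binding of Prmt1 protein to compounds spotted on small-molecule microarray slides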
# [12] = yeast growth modulation, basal conditions, primary screen, YJM789 clinical isolate, OD600, 24 h (AID 1089);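 further: growth of clinical yeast isolate S. cerevisiae YJM 789 seeded 1000 cells per well; test concentration not given here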; settings: S. cerevisiae YJM789 growth, higher = more signal, called active from +8 up or from −8 down
# [13] = fission yeast growth modulation, primary screen, strain 972, OD600, 24 h, no modulator (AID 1090);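 further: basal condition with compound alone and no growth modifier present; test concentration not given here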; settings: S. pombe 972 growth, higher = more signal, called active from +8 up or from −8 down
# [14] = S. cerevisiae growth modulation with rapamycin, primary screen, strain BY4716, OD600, 96 h (AID 1091); settings: higher = more signal, called active from +8 up or from −8 down; further: test concentration not given here
# [15] = target: Torsin-1A-interacting protein 2 (Homo sapiens) (UniProt Q8NFQ8); assay: LULL1 binders on small-molecule microarray, primary screen, cell lysate, human LULL1 lysate, 635/667 nm fluorescence (AID 1092); settings: hLULL1 lysate binding, 635 nm fluorescence, higher = more signal;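 further: probe is lysate of COS7 cells overexpressing human LULL1; score merges per-feature 667 nm fluorescence with signal-to-noise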
# Chain of Torsin-1A-interacting protein 2 (Homo sapiens) (Q8NFQ8 whole entry, looked up): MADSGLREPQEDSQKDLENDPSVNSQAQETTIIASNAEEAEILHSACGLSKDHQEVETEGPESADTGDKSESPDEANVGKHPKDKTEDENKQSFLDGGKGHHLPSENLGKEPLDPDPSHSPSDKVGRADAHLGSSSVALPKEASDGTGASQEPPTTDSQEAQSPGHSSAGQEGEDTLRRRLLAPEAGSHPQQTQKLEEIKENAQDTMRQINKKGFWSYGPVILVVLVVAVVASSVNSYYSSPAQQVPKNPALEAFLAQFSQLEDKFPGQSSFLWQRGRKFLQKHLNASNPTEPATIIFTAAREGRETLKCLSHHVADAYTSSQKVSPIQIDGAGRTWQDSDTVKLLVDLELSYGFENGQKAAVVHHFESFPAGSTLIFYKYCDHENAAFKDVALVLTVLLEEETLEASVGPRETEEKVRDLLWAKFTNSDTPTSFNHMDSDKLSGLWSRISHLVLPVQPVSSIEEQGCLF
# [16] = E. coli growth modulation, two-sided OD650, primary screen, E. coli filamentation project, strain DRC41, 24 h (AID 1093); settings: OD650, 24 h, higher = more signal, called active from +8 up or from −8 down;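 further: MC1000 strain lacking acrAB efflux and sulA so SOS filamentation is blocked; test concentration not given here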
# [17] = small-molecule microarray binders of probe aLefty2, primary screen, biochemical, biotinylated probe, 635/667 nm fluorescence (AID 1094); settings: higher = more signal;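 further: score merges spot fluorescence near 667 nm with spot signal-to-noise ratio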
# [18] = tested on: Noggin (protein binding on small-molecule microarray); assay: Noggin binders on small-molecule microarray, primary screen, biochemical, 635/667 nm fluorescence (AID 1095); settings: 635 nm fluorescence, higher = more signal;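 further: score merges 667 nm feature fluorescence with signal to noise over triplicate slides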
# [19] = target: Neurogenic locus notch homolog protein 3 (Homo sapiens) (UniProt Q9UM47); assay: NOTCH3 binders on small-molecule microarray, primary screen, biochemical, 635/667 nm fluorescence (AID 1096); settings: NOTCH3 binding, 635 nm fluorescence, higher = more signal
# [20] = small-molecule microarray binders of probe aEGFR, primary screen, biochemical, biotinylated probe, 635/667 nm fluorescence (AID 1097); settings: higher = more signal;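 further: probe is a biotinylated anti-EGFR antibody binding compounds printed on slides; score combines fluorescence near 667 nm and signal to noise of each spot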
SMILES,composite z-score [1],composite z-score [2],composite z-score [3],composite z-score [4],composite z-score [5],composite z-score [6],composite z-score [7],z-score [8],composite z-score [9],composite z-score [10],composite z-score [11],z-score [12],z-score [13],z-score [14],composite z-score [15],z-score [16],composite z-score [17],composite z-score [18],composite z-score [19],composite z-score [20]
CCOC(=O)[C@H](CC(C)C)NC(=O)CCC1CC(OC(=O)NCc2ccc3c(c2)OCO3)CC2(CCCC(COC(=O)NCc3cccc(C(F)(F)F)c3)O2)O1 (stereo not given in full),-0.109,-0.249,-0.0841,0.371,0.421,0.0839,0.445,0.31 (inactive),0.0884,-0.0994,0.312,0.518 (inactive),0.486 (inactive),1.29 (inactive),0.851,-0.772 (inactive),-0.154,0.184,0.082,-0.171
CCN1C(=O)[C@H]2[C@H]3[C@H](O)[C@H](O)CC(=O)[C@H]3CC[C@H]2C1=O,-0.652,0.481,-0.0566,0.39,0.132,0.298,0.81,0.276 (inactive),0.0722,0.0373,0.288,-0.955 (inactive),-0.38 (inactive),-0.18 (inactive),0.718,0.759 (inactive),-0.228,0.675,0.386,-0.0989
CCCNC(=O)OC[C@H]1O[C@H](CCON=Cc2ccc(C(=O)N3[C@H](c4ccc(C)cc4)[C@@H](C)CC[C@H]3C(=O)OC)cc2)C=C[C@@H]1Oc1ccc(OC)cc1,-0.52,0.304,-0.173,0.335,0.458,0.448,0.51,0.868 (inactive),0.598,-0.102,1.15,0.0299 (inactive),1.68 (inactive),1.25 (inactive),1.02,0.215 (inactive),-0.263,1.03,0.607,-0.307
CCOC(=O)[C@H](Cc1ccccc1)NC(=O)CCC1CC(OC(=O)NCc2cccc3ccccc23)CC2(CCCC(COC(=O)NCc3cccc(C(F)(F)F)c3)O2)O1 (stereo not given in full),-0.223,-0.549,-0.0934,0.19,0.211,0.567,0.74,-1.05 (inactive),-0.143,-0.0645,0.176,0.655 (inactive),0.611 (inactive),1.67 (inactive),1.48,-0.353 (inactive),-0.217,0.0178,0.212,-0.114
COC(=O)[C@@H]1CC[C@H](C)[C@@H](c2ccc(C)cc2)N1C(=O)c1ccc(C=NO[C@@H]2O[C@H](COC(C)=O)[C@@H](OC(C)=O)[C@H](OC(C)=O)[C@H]2OC(C)=O)cc1,-0.241,0.427,-0.0985,0.514,0.527,0.0818,0.319,0.861 (inactive),0.337,0.0749,1.43,1.26 (inactive),-0.631 (inactive),0.876 (inactive),0.475,-1.3 (inactive),-0.0873,0.199,0.864,0.129
